Data from PubChem BioAssay.
Active and inactive are the calls of the source.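 How the source made its calls, unless noted: active means compounds that lower survival of HCT116 colon cancer cells in the luminescence readout, no numeric limit stated; inactive means the rest.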

Tests used:
[1] = stimulators of nuclear beta-catenin in C2C12, primary screen, imaging, WNT3A-conditioned medium, mouse C2C12, NPC library (AID 1117326; in the data active means nuclear beta-catenin stimulation mostly above about 4.2%, no sharp cut-off; inactive means mostly below about 10%; further: reference of the scale not given here); conditions: stronger effect = higher value
[2] = stimulators of insulin release from INS-1E, primary screen, cell-based, 5 mM glucose, NPC library (AID 1117329;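 active means compound raises insulin release from rat beta cells at 5 mM glucose, no numeric limit stated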; further: reference of the scale not given here); conditions: rat INS-1E insulin secretion, at 10 µM, stronger effect = higher value
[3] = growth inhibition of GSK3B-pretreated HCT116 cells – cell-based, CellTiter-Glo, 0.2 to 20 µM (AID 1117336;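 active means compounds lowering colon cancer cell viability after pretreatment blocking the GSK3B kinase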); conditions: HCT116 viability after GSK3B inhibitor, at 20 µM, stronger effect = higher value
[4] = inhibition of endothelial tube formation, primary screen, imaging, VEGF stimulated, CD31 staining, tube area, NPC library (AID 1117340;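 active means compound that reduces growth-factor-driven endothelial tube area in a mixed cell culture, no cutoff stated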); conditions: VEGF-stimulated ADSC/ECFC co-culture, at 10 µM, stronger effect = higher value
[5] = glucagon-like peptide 1 release enhancers, primary assay, NCI-H716 cell line, NPC library (AID 1117341;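 active means compound raises GLP1 secretion from the human gut endocrine cells, with no numeric limit stated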; further: reference of the scale not given here); conditions: NCI-H716 cells, at 10 µM, stronger effect = higher value
[6] = HCT116 colon cancer cell growth inhibition, primary screen, CellTiter-Glo luminescence, NPC library (AID 1117342); conditions: at 20 µM (top of the series)
[7] = CellTiter-Glo luminescent readout of SW480 viability loss, NPC library primary (AID 1117343;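 active means compounds that lower viability of the colon cancer cells in the luminescence readout, with no numeric limit stated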); conditions: CellTiter-Glo luminescence; at 20 µM (top of the series)
[8] = decreased DLD-1 cellular survival, CellTiter-Glo luminescent readout, NPC compound collection, primary HTS (AID 1117346;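 active means compounds that lower survival of DLD-1 colon cancer cells in the luminescence readout, no cutoff given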); conditions: DLD-1 viability, CellTiter-Glo luminescence; at 20 µM (top of the series)

Structure (SMILES)	nuclear beta-catenin stimulation ([1]; at 10 µM)	nuclear beta-catenin stimulation ([1]; stimulation, at 2 µM)	insulin secretion stimulation [2]	viability decrease [3]	tube area decrease [4]	GLP1 secretion stimulation [5]	inhibition of viability [6]	viability decrease (inhibition) [7]	viability decrease (inhibition) [8]
C/C=C/C=N/NC(=O)c1ccncc1	0.2% (inactive)	0.6%	-2.2% (inactive)	-6.2% (inactive)	6% (inactive)	-0.1% (inactive)	17% (inactive)	27.7% (inactive)	-3.65% (inactive)
CC1CC(=O)NN=C1c1ccc(NCC(C)(C)NCC(O)COc2cc(Cl)ccc2C#N)cc1 (centres undefined)	-1.8% (inactive)	1.1%	31.3% (active)	-8% (inactive)	11.2% (inactive)	1% (inactive)	23.2% (inactive)	5.4% (inactive)	15.4% (inactive)
CC1(C)CO[C@@H](CC(=O)O)CN1	-0.7% (inactive)	0.1%	0.5% (inactive)	-0.8% (inactive)	-11.6% (inactive)	-0.1% (inactive)	7.17% (inactive)	-7% (inactive)	-1% (inactive)
Nc1cc(C(F)(F)F)ccc1S	0% (inactive)	-0.9%	4.4% (inactive)	2.3% (inactive)	44.8% (active)	20.5% (active)	16.7% (inactive)	-4.3% (inactive)	20.8% (inactive)
CCOC(=O)OCC/C(SC(=O)OCC)=C(\C)N(C=O)Cc1cnc(C)nc1N	1.8% (inactive)	0.3%	1.5% (inactive)	2.5% (inactive)	-11% (inactive)	2.9% (inactive)	-0.4% (inactive)	-22.7% (inactive)	-10.1% (inactive)
NNC(=O)CP(=O)(c1ccccc1)c1ccccc1	1.5% (inactive)	0.6%	-2% (inactive)	-2.45% (inactive)	34.3% (inactive)	1.1% (inactive)	-12.6% (inactive)	10% (inactive)	7.2% (inactive)
O=C1C(c2[nH]c3ccccc3c2O)=Nc2ccccc21	-0.7% (inactive)	1.4%	1.2% (inactive)	18.2% (inactive)	27.2% (inactive)	0.5% (inactive)	16.9% (inactive)	24.1% (inactive)	0.2% (inactive)
c1ccc(CNCCNCc2ccccc2)cc1	4% (inactive)	4.4%	3.4% (inactive)	-31.8% (inactive)	-24% (inactive)	2.1% (inactive)	-6.83% (inactive)	20% (inactive)	-22.2% (inactive)
COc1cc2c(cc1OC)C(C(C(=O)N(CCc1ccc(OC)c(OC)c1OC)CCc1ccc(OC)c(OC)c1OC)c1ccccc1)=NCC2 (centres undefined)	4.4% (inactive)	8.3%	-0.9% (inactive)	74.1% (active)	20.6% (inactive)	4.1% (inactive)	83.5% (active)	87.9% (active)	69.8% (active)
CO/N=C(/C(=O)N[C@@H]1C(=O)N2C(C(=O)OCOC(=O)C(C)(C)C)=C(C)CS[C@H]12)c1csc(N)n1	1% (inactive)	-2%	5.9% (inactive)	7.7% (inactive)	-11.2% (inactive)	-21% (inactive)	0.6% (inactive)	15% (inactive)	-8.3% (inactive)
O=C(O)Cc1ccc(CCNS(=O)(=O)c2ccc(Cl)cc2)cc1	0% (inactive)	0.1%	0.2% (inactive)	-5.1% (inactive)	3.3% (inactive)	-2.9% (inactive)	-4% (inactive)	1.5% (inactive)	-6.1% (inactive)
CC(=O)N1CCN(c2ccc(O)cc2)CC1	1.7% (inactive)	-1.5%	-0.1% (inactive)	73.5% (active)	-25.3% (inactive)	3.8% (inactive)	38.5% (inactive)	101% (active)	34.4% (inactive)
COC(=O)[C@H]1[C@H]2C[C@@H]3c4[nH]c5cc(OC)ccc5c4CCN3C[C@H]2C[C@@H](OC(=O)COc2ccc(OC)cc2)[C@@H]1OC	3.2% (inactive)	-0.2%	-1.2% (inactive)	10.9% (inactive)	9.6% (inactive)	8.5% (inactive)	33.6% (inactive)	-12.3% (inactive)	1.9% (inactive)
CC1CCCCN1CCCOC(=O)c1ccc(OC2CCCCC2)cc1 (centres undefined)	14.4% (inactive)	4.4%	12.4% (inactive)	21.7% (inactive)	-14.7% (inactive)	5.9% (inactive)	83.6% (active)	111% (active)	94.7% (active)
O=C(O)c1ccc(OCCCOc2ccc(C(=O)O)cc2)cc1	1.9% (inactive)	0.7%	3.2% (inactive)	-0.8% (inactive)	-2.8% (inactive)	-1.8% (inactive)	-0.8% (inactive)	5.3% (inactive)	-6.3% (inactive)
Cc1cc(CC(=O)O)c(C)n1-c1ccc(Cl)cc1	-0.5% (inactive)	-0.4%	2.3% (inactive)	-14.4% (inactive)	1.3% (inactive)	-0.2% (inactive)	7.9% (inactive)	11.7% (inactive)	-14.3% (inactive)
